Measured values as given in PubChem BioAssay (Tox21).
Results filed as inconclusive are left out. Activity calls are given as the source filed them. Unless noted, calls come from the whole dose curve; as a rule, active = well fitted curve in the direction sought with a large enough effect in the repeat runs; inconclusive = weak or mixed curves; inactive = flat fitted curve, though single readings scatter.

Legend:
[1] = qHTS assay to test for compound auto fluorescence at 535 nm (green) in HEK293 cells (AID 720680)
[2] = qHTS assay to test for compound auto fluorescence at 460 nm (blue) in HEK293 cell free culture (AID 720681)
How it was run: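 Compounds were added to cell-free DMEM with 10% FBS and fluorescence read directly. The blue channel used 405 nm excitation and 460 nm emission, with triamterene as the reference fluorophore.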

[3] = qHTS assay to test for compound auto fluorescence at 535 nm (green) in HEK293 cell free culture (AID 720682)
How it was run: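 Read-out: 485/535 nm fluorescence intensity, calibrated against fluorescein. Medium only (DMEM + 10% FBS, no cells); test compound or DMSO vehicle added by pintool before plate reading.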

[4] = qHTS assay to test for compound auto fluorescence at 590 nm (red) in HEK293 cell free culture (AID 720683)
How it was run: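 Cell-free wells of DMEM with 10% FBS received compound, and intrinsic fluorescence was read at excitation/emission 540/590 nm. Values expressed as equivalence to Rose Bengal sodium.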

[5] = qHTS assay to test for compound auto fluorescence at 590 nm (red) in HepG2 cell free culture (AID 720684)
How it was run: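 Compound was pinned into wells holding MEM with 10% FBS and no cells, and red fluorescence was read at Ex/Em 540/590 nm. Signal is expressed as auto fluorescence equivalency relative to Rose Bengal sodium.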

[6] = qHTS assay to test for compound auto fluorescence at 460 nm (blue) in HepG2 cell free culture (AID 720685)
How it was run: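 Compound (23 nL) or DMSO pinned into cell-free MEM with 10% FBS; blue fluorescence read at 405/460 nm excitation/emission, expressed as auto-fluorescence equivalency to triamterene.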

[7] = qHTS assay to test for compound auto fluorescence at 535 nm (green) in HepG2 cell free culture (AID 720686)
[8] = qHTS assay to test for compound auto fluorescence at 460 nm (blue) in HepG2 cells (AID 720687)
How it was run: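 HepG2 cells in MEM with 10% FBS, attached overnight at 37 C, were exposed to compound or DMSO for 1 hr at 37 C, 5% CO2. Blue fluorescence was read at 405/460 nm, with triamterene as reference fluorophore.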

[9] = molecular target: Glucocorticoid receptor (Homo sapiens) (UniProt P04150); test: qHTS assay to identify small molecule agonists of the glucocorticoid receptor (GR) signaling pathway (AID 720691; active = well fitted activation curve with a large enough effect in the signal ratio in the repeat runs, not every such curve was filed as active; the % refers to the signal ratio); conditions: GR-bla HeLa, beta-lactamase reporter ratio, 18 h; activation: at 62.4 µM (top of the series)
How it was run: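 Agonist mode in a HeLa line carrying a GRE-controlled beta-lactamase reporter. Compounds act for 18 h at 37 C before a 2 h room-temperature FRET substrate step and fluorescence reading.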
% is set by controls: 0 for no effect and ±100 for the full control effect.

Sequence of Glucocorticoid receptor (Homo sapiens) (P04150 whole entry, looked up): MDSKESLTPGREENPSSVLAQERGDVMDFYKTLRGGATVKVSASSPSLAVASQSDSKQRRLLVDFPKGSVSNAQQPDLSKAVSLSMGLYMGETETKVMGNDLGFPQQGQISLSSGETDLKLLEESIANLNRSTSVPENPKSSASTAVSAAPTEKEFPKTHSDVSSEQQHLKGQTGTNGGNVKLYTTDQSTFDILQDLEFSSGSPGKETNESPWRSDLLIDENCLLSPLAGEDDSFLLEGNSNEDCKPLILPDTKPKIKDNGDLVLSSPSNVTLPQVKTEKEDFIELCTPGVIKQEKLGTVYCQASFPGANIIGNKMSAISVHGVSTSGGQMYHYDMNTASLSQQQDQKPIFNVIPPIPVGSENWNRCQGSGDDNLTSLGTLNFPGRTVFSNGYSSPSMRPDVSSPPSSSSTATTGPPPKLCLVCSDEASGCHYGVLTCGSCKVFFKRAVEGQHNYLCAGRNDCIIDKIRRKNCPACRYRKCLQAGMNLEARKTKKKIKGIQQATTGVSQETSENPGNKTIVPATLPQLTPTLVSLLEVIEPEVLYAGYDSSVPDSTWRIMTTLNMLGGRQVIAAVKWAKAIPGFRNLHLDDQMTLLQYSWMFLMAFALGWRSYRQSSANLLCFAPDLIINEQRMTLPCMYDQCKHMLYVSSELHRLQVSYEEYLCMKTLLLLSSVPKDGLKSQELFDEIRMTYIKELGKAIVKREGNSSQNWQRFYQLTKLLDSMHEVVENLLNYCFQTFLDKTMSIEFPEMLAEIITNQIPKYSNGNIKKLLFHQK

CCOC(=O)COc1ccc(C)cc1
inactive: Potency [1] | Potency [2] | Potency [3] | Potency [4] | Potency [5] | Potency [6] | Potency [7] | Potency [8]

O=C(Nc1ccc(Cl)cc1)Nc1ccc(Cl)c(C(F)(F)F)c1
inactive: Potency [1] | Potency [2] | Potency [3] | Potency [4] | Potency [5] | Potency [6] | Potency [7]

CC(C)c1ccc(O)c(C(C)C)c1
inactive: Potency [1] | Potency [2] | Potency [3] | Potency [4] | Potency [5] | Potency [6] | Potency [7] | Potency [8]

Cc1cc2c(C(C)C)c(O)c(O)c(C=O)c2c(O)c1-c1c(C)cc2c(C(C)C)c(O)c(O)c(C=O)c2c1O
inactive: Potency [1] | Potency [2] | Potency [3] | Potency [4] | Potency [5] | Potency [6] | Potency [7] | Potency [8]

Cc1cccc(C)c1NC(=O)CN1CCN(CCCC(c2ccc(F)cc2)c2ccc(F)cc2)CC1
inactive: fluorescence, % of fluorescein [1] 0.0034% [at 18.6 µM] | fluorescence, % of fluorescent control [2] -0.178% [at 18.6 µM] | activity change [3] 0.0074% [at 18.6 µM, hits give high values] | fluorescence, % of fluorescent control [4] -0.297% [at 18.6 µM] | fluorescence, % of Rose Bengal [5] -0.0617% [at 18.6 µM] | fluorescence, % of fluorescent control [6] -0.0263% [at 18.6 µM] | fluorescence, % of fluorescein control [7] 0.0052% [at 18.6 µM] | fluorescence, % of fluorescent control [8] -0.0418% [at 18.6 µM]

c1ccc(Sc2ccccc2)cc1
inactive: Potency [1] | Potency [2] | Potency [3] | Potency [4] | Potency [5] | Potency [6] | Potency [7]

CN1CCN(C2Cc3ccccc3Sc3ccc(Cl)cc32)CC1 (stereo not given)
inactive: Potency [1] | Potency [2] | Potency [3] | Potency [4] | Potency [5] | Potency [6] | Potency [7]

CCCCCCCOC(=O)c1ccc(O)cc1
inactive: Potency [1] | Potency [2] | Potency [3] | Potency [4] | Potency [5] | Potency [6] | Potency [7] | Potency [8]

C=C1C(C)(C)[C@@]2(Cl)C(Cl)[C@]1(Cl)C(Cl)(Cl)C2(Cl)Cl (stereo not given in full)
inactive: Potency [1] | Potency [2] | Potency [3] | Potency [4] | Potency [5] | Potency [6] | Potency [7] | Potency [8]

CCN(CC)CCCN(c1ccccc1)C1Cc2ccccc2C1
inactive: Potency [1] | Potency [2] | Potency [3] | Potency [4] | Potency [5] | Potency [6] | Potency [7]

CC(C(O)c1ccccc1)N(C)CCOC(c1ccccc1)c1ccccc1 (stereo not given)
inactive: Potency [1] | Potency [2] | Potency [3] | Potency [4] | Potency [5] | Potency [6] | Potency [7] | Potency [8] | Potency [9]

CC(O)C#CC(C)O (stereo not given)
inactive: Potency [1] | Potency [2] | Potency [3] | Potency [4] | Potency [5] | Potency [6] | Potency [7] | Potency [8] | Potency [9]

CCN1CCN(c2cc(-c3ccc(F)cc3)c3c(n2)CCCCCC3)CC1
inactive: Potency [1] | Potency [2] | Potency [3] | Potency [4] | Potency [5] | Potency [6] | Potency [7] | Potency [8] | Potency [9]

Cc1ccc2ccc3cccc4ccc1c2c34
inactive: Potency [1] | Potency [2] | Potency [3] | Potency [4] | Potency [5] | Potency [6] | Potency [7] | Potency [8] | Potency [9]

CC(COC(=O)c1ccccc1)OC(=O)c1ccccc1 (stereo not given)
inactive: Potency [1] | Potency [2] | Potency [3] | Potency [4] | Potency [5] | Potency [6] | Potency [7] | Potency [8]

c1cc2c3c(c1)ccc1cccc(c13)C2
inactive: Potency [1] | Potency [2] | Potency [3] | Potency [4] | Potency [5] | Potency [6] | Potency [7] | Potency [8] | Potency [9]

CNCC[C@H](Oc1cccc2ccccc12)c1cccs1
inactive: Potency [1] | Potency [2] | Potency [3] | Potency [4] | Potency [5] | Potency [6] | Potency [7] | Potency [8] | Potency [9]

c1ccc(Nc2cccc3ccccc23)cc1
inactive: Potency [1] | Potency [2] | Potency [3] | Potency [4] | Potency [5] | Potency [6] | Potency [7] | Potency [8] | Potency [9]

[O]=[Zr]
inactive: Potency [1] | Potency [2] | Potency [3] | Potency [4] | Potency [5] | Potency [6] | Potency [7] | Potency [8]

CCOC(=O)N1CCC(=C2c3ccc(Cl)cc3CCc3cccnc32)CC1
inactive: Potency [1] | Potency [2] | Potency [3] | Potency [4] | Potency [5] | Potency [6] | Potency [7] | Potency [8] | Potency [9]

O=C1c2c(O)ccc(O)c2C(=O)c2c(NCCNCCO)ccc(NCCNCCO)c21
inactive: fluorescence, % of fluorescein [1] 0.0058% [at 18.6 µM] | fluorescence, % of fluorescent control [2] -0.133% [at 18.6 µM] | activity change [3] -0.248% [at 18.6 µM, hits give high values] | fluorescence, % of fluorescent control [4] -0.213% [at 18.6 µM] | fluorescence, % of Rose Bengal [5] -0.463% [at 18.6 µM] | fluorescence, % of fluorescent control [6] -0.123% [at 18.6 µM] | fluorescence, % of fluorescein control [7] -0.22% [at 18.6 µM] | fluorescence, % of fluorescent control [8] -0.0158% [at 18.6 µM]

N[C@@H](CSSC[C@H](N)C(=O)O)C(=O)O
inactive: Potency [1] | Potency [2] | Potency [3] | Potency [4] | Potency [5] | Potency [6] | Potency [7] | Potency [8] | Potency [9]

COc1ccc2sc(C(=O)Nc3nnn[nH]3)c(OC(C)C)c2c1
inactive: Potency [1] | Potency [2] | Potency [3] | Potency [4] | Potency [5] | Potency [6] | Potency [7] | Potency [8] | Potency [9]
